The text below walks through data of PubChem BioAssay AID1159606 (Sanford-Burnham Center for Chemical Genomics, 2016).

Out of some 360,000 compounds screened, about 7,300 (2%) were called active. No stated cut-off is given here; in the data, active means inhibition above about 50%; inactive means the rest. The sample as a whole holds a higher share of actives than the screen did.

This assay can be described thus: inhibitors of TWEAK-Fn14 signaling, primary screen, luciferase reporter cells, uHTS (AID 1159606). The settings on record: TWEAK-stimulated Fn14 reporter cells, luciferase luminescence, 8 h; at 10 µM; active compounds read high.
For the compound `Cc1ccc(S(=O)(=O)Nc2ccccc2CNc2c(C)n(C)n(-c3ccccc3)c2=O)cc1`, the inhibition was 12.4% (inactive).
In the case of `COc1ccc(/C=C/C(=O)Nc2ccc(C)cc2)cc1S(=O)(=O)N1CCOCC1` it was -4.91% (inactive).
Consider `Cc1ccc(-c2nc(-c3cccnc3)sc2CC(=O)Nc2ccc(C)c(Cl)c2)cc1`, for which the inhibition was -0.71% (inactive).
With `CCNC(=O)C1(C)CCN(Cc2ccc(C(=O)OCC)o2)C1` (centres undefined), the inhibition was 1.05% (inactive).
Regarding `O=C(CNC(=O)C(c1ccccc1)c1ccccc1)N/N=C\c1ccc2c(c1)OCO2`, the inhibition was -46.1% (inactive).
In the case of `CCOc1ccc(S(=O)(=O)Nc2cccc(C(=O)NCC3(N4CCCCC4)CCCCC3)c2)cc1` it was -1.13% (inactive).
As to `Cc1ccc(CNC(=O)c2ccc3c(c2)S(=O)(=O)c2ccccc2C3=O)cc1`, the inhibition is -18% (inactive).
For the compound `CCOc1ccc(CN2CCNC(=O)C2CC(=O)NCCCC2CCCC2)cc1` (centres undefined), the inhibition is 7.15% (inactive).
The same measure for `Cc1cc(SCC(=O)c2ccccc2)nc(SCC(=O)c2ccccc2)n1`: 53.9% (active); for `COC(=O)c1c(C)[nH]c(C(=O)/C=C/c2ccc(Cl)cc2)c1C`: -23.7% (inactive); for `CC(Sc1nncn1C)C(=O)NCCC1=CCCCC1` (centres undefined): -1.74% (inactive).
Turning to `O=C(c1ccc(F)cc1)n1c(=S)nc2ccccn21`, the inhibition was 78.2% (active).
For the compound `COc1ccc(CCNC(=O)C2CCCN(Cc3nc(-c4cccc(Cl)c4)oc3C)C2)cc1OC` (centres undefined), the inhibition was 25.8% (inactive).
Take `CC(C)OC(=O)c1ccc(NCc2cc(O)ccc2O)cc1Cl`: the inhibition was 102% (active).
The same measure for `O=C(Nc1ccc(Cl)cn1)c1cnn2cccnc12`: 5.94% (inactive); for `CC(=O)N1Cc2cc(C(=O)NCc3cccc(F)c3)nc(-c3cccc(C4=CCCCC4)c3)c2[C@H]1CCO`: 24.6% (inactive); for `COc1ccc(-c2csc(NC3OC(=O)c4ccccc43)n2)cc1` (centres undefined): 66.2% (active).
On to `Cc1cccc(-n2ncc(Cl)c(Cl)c2=O)c1`, for which the inhibition was 94.7% (active).
Consider `CCc1nc2ccc(C(=O)NC3CCN(Cc4ccccc4)CC3)cn2c1N(CC)CCOC`, for which the inhibition is -14.1% (inactive).
With `CCSc1nsc(NC(=O)Nc2cccc(C(C)=O)c2)n1`, the inhibition was 87.9% (active).
For `Cc1ccc(CNC(=O)c2cccc3c2C(=O)c2ccc(N4CCC(C)CC4)cc2S3(=O)=O)cc1`, the inhibition was 21% (inactive).
In the case of `COc1ccc(CNC(=O)C[C@H]2C[C@H](C(=O)N3CCOCC3)[C@@]3(CCC4CCCC4)c4[nH]c5ccc(Cl)cc5c4CCN3C2=O)cc1OC` it was 60.6% (active).
The same measure for `COc1ccccc1C(=O)NC(=S)NC12CC3CC(CC(C3)C1)C2`: 0.54% (inactive); for `COc1ccc(-c2[nH]ncc2/C=N/NC(=O)c2cc(Br)ccc2O)c(OC)c1`: 1.37% (inactive).
The same measure for `COc1ccc(CNc2c(CO)cnc3c2cnn3C)cc1`: -5.49% (inactive); for `CC(=O)Nc1ccc(NC(=O)COC(=O)c2ccccc2C(=O)c2ccccc2)cc1`: 16.1% (inactive); for `CCN(C(=O)CSc1nnnn1-c1ccccc1OC)C1CCS(=O)(=O)C1` (centres undefined): 3.05% (inactive).
`Cc1ccc(C(=O)/C=C/Nc2ccc(S(=O)(=O)Nc3onc(C)c3C)cc2)cc1`: the inhibition is -32% (inactive).
As to `O=C(Cn1c(NCCO)nc2ccccc21)c1ccc(Cl)cc1Cl`, the inhibition is 22.5% (inactive).
In the case of `COc1ccc(C(=NN)c2ccc(OC)cc2)cc1` it was -20.6% (inactive); in that of `O=c1c2sccc2nc(SCc2cc(=O)n3ccccc3n2)n1-c1ccc(Br)cc1`, -8.13% (inactive).
On to `O=C(CSc1nnc(-c2ccco2)o1)NCC(=O)c1ccccc1`, for which the inhibition is 7.83% (inactive).
In the case of `COc1ccc(N2CCN(C(=O)CNS(=O)(=O)c3ccc(C)c(C)c3)CC2)cc1` it was 4.34% (inactive); in that of `CCCNC(=O)C1(C)CCN(C(=O)c2ccc(F)cc2Cl)C1` (centres undefined), 2.61% (inactive).
Consider `O=C(NCCC1=CCCCC1)c1ccc(-n2cncn2)cc1`, for which the inhibition was -8.52% (inactive).
As for `O=C(N/N=C/c1ccccn1)c1cccc(NC(=O)c2ccc(Cl)cc2)c1`, the inhibition is 9.71% (inactive).
The same measure for `O=C(CN(C(=O)c1csnn1)c1cccc(F)c1)NCc1ccc(F)cc1`: 0.95% (inactive); for `O=[N+]([O-])c1ccccc1/C=N/n1c(COc2ccccc2)n[nH]c1=S`: 17.8% (inactive).
In the case of `Cc1c(Cl)c([N+](=O)[O-])nn1CC(=O)NCCCN1CCOCC1` it was 55.9% (active).
Consider `Cc1c(Cl)c([N+](=O)[O-])nn1CC(=O)NCC1CCCO1` (centres undefined), for which the inhibition is 12.8% (inactive).
In the case of `Cc1nccn1-c1ccc(NC(=O)[C@H]2O[C@@H](n3ccc(=O)[nH]c3=O)[C@H](O)[C@@H]2O)cc1` it was -4.03% (inactive); in that of `O=C(CN1CCN(S(=O)(=O)c2ccc(Br)cc2)CC1)Nc1ccccc1C(=O)c1ccccc1`, -6.36% (inactive).
With `CC1Sc2ccc(S(=O)(=O)CCC(=O)NCc3ccccc3Cl)cc2NC1=O` (centres undefined), the inhibition was 0.42% (inactive).
`CCOCCCN(C)C1CCN(C(=O)c2oc3ccccc3c2NC(=O)COc2cccc(C)c2)CC1`: the inhibition is -4.99% (inactive).
Regarding `CC(C(=O)NCC1CCCCC1)N(C)Cc1cccc(Cl)c1` (centres undefined), the inhibition was -0.37% (inactive).
The same measure for `CN1CCN(c2ccc3c(c2)OC[C@H](Cc2ccccc2)NS3(=O)=O)CC1`: -3.51% (inactive); for `Cc1ccc(OCC(=O)c2cc(C)n(Cc3ccco3)c2C)c([N+](=O)[O-])n1`: 42.9% (inactive).
With `CCOC(=O)C(=O)C1C(=O)Nc2ccccc21` (centres undefined), the inhibition is 6.46% (inactive).
In the case of `COc1ccc(OC)c(NC(=O)C2CCCN2S(=O)(=O)c2ccc3c(c2)CC(C)N3C(C)=O)c1` (centres undefined) it was -20.4% (inactive); in that of `COc1ccc(NC(=O)CN(C)C(=O)CNC(=O)C2CCCCC2)cc1`, -2.69% (inactive); in that of `Clc1ccc2nc(CSc3ccccc3)cn2c1`, 59.6% (active).
The same measure for `C=CCc1cc(S(=O)(=O)c2ccc(O)c(CC=C)c2)ccc1O`: 30.9% (inactive); for `CC(=O)C1=C(C)NC2=C(C(=O)CC(C)(C)C2)C1C` (centres undefined): 16% (inactive); for `COc1ccc(NC(=O)/C(Cl)=C(/Cl)S(=O)Cc2ccc(C)cc2)cn1` (centres undefined): 97.5% (active).
The same measure for `COCCCn1c(-c2cccs2)nc2nc3ccccc3nc21`: 34.3% (inactive).
Take `COc1ccc(C(=O)/C=C/Nc2ccccn2)cc1`: the inhibition is 97.4% (active).
In the case of `CC1CN(C(=O)CN2C(=O)NC(C)(c3ccccc3)C2=O)CC(C)O1` (centres undefined) it was 0.1% (inactive); in that of `CCCCCn1nnnc1C1c2ccccc2C(=O)N1Cc1ccco1` (centres undefined), 16.5% (inactive).
In the case of `CC(=O)c1cccc(NC(=O)C2CCN(C(=O)c3ccccc3Cl)CC2)c1` it was -5.45% (inactive); in that of `CN(C)S(=O)(=O)N1CCC(Oc2cccc(C(=O)NCCCC3CCCC3)c2)CC1`, 57.2% (active).
In the case of `CCOC(=O)c1c(-c2ccccc2)oc2cc(Br)c(O)c(C=O)c12`, the inhibition was 97.5% (active).
The same measure for `C=CCC[C@H](CCCCC)OC(=O)/C=C/[C@H](O)[C@@H](O)C[C@@H](O)CC=C`: 2.69% (inactive); for `CCC(c1nnnn1-c1ccc2c(c1)OCCO2)N1CCN(c2ccc(C(F)(F)F)cn2)CC1` (centres undefined): 30.4% (inactive); for `CCCCN1C(=O)c2ccc(C(=O)Nc3ccc(S(=O)(=O)N(C)C)cc3)cc2C1=O`: 33.8% (inactive).
The same measure for `Cc1c(CCC(=O)O)c(=O)oc2c(C)c(OCc3ccccc3Cl)ccc12`: 55.7% (active); for `CCc1cccc(C)c1N(C(=O)Cn1c(CO)nc2ccccc21)C(C)COC` (centres undefined): -17.5% (inactive).
As to `COc1cc(-c2n[nH]c(=S)n2Cc2ccccc2)cc(OC)c1OC`, the inhibition is -2.96% (inactive).
The same measure for `S=c1[nH]nc(-c2ccco2)n1/N=C/c1ccc(Br)s1`: -5.12% (inactive); for `COc1ccc(CCNC(=O)c2c(C)nn(-c3ccccc3)c2Cl)cc1`: -12.5% (inactive).
In the case of `Cc1cc2nc(-c3ccc(NC(=O)c4cccnc4)cc3)oc2cc1C` it was 52.2% (active); in that of `CCCc1nc2c3ccccc3ccn2c1Cc1ccccc1C(F)(F)F`, 8.3% (inactive).
Regarding `CC[C@H]1CN2CCc3cc(OC)c(OC)cc3[C@@H]2C[C@@H]1C[C@H]1NCCc2cc(OC)c(OC)cc21`, the inhibition is 98% (active).
In the case of `CCOC(=O)c1c(C)[nH]c(C)c1S(=O)(=O)NCCCc1ccco1` it was -7.27% (inactive); in that of `COc1cc2[nH]c(=S)n(Cc3ccc(F)cc3)c(=O)c2cc1OC`, -27% (inactive).
In the case of `CC1(C)Oc2ccc3ccc(=O)oc3c2/C(=C/NCCO)C1=O` it was 4.08% (inactive).
For `CC(=O)Nc1ccc(S(=O)(=O)Nc2ccc(N3CCCCC3)cc2)cc1`, the inhibition was 84.7% (active).
For `O=C(CN1C(=O)/C(=C\c2ccc(C(F)(F)F)cc2)Sc2ccccc21)NCc1ccco1`, the inhibition is 27.1% (inactive).
The same measure for `CCCCN(CC)C(=O)c1ccccc1Oc1ccccc1`: 11.6% (inactive); for `O=C(CNC(=O)OCc1ccccc1)Oc1cc2oc(=O)cc(-c3ccccc3)c2cc1Cl`: 66.8% (active).
Turning to `COc1ccc(-c2nc3ccc(Br)cn3c2Cc2ccc(C)cc2)cc1OC`, the inhibition is -20.3% (inactive).
The same measure for `O=C1OC(Oc2ccc(Br)cc2)(c2ccccc2)c2ccccc21` (centres undefined): 7.48% (inactive).
Turning to `CCCC1C(=O)N2C(N(C)C)=Nc3ccc(C)cc3N2C1=O` (centres undefined), the inhibition was -18.1% (inactive).
On to `O=C(CSc1nnc(-c2cccnc2)n1Cc1ccco1)c1ccc(Cl)c(Cl)c1`, for which the inhibition was 62.2% (active).
For `COC(=O)CC1=NN(c2ccccc2)C(=O)C1`, the inhibition is -14.8% (inactive).
The same measure for `COc1ccc(CCN2CC(C(=O)NCCN3CCNC3=O)CCC2=O)cc1` (centres undefined): -4.1% (inactive); for `S=C(c1ccc(-c2ccccc2)o1)N1CCCCC1`: -8.48% (inactive); for `COc1cc(C(=O)Nn2c(O)c(C3=c4ccccc4=NC3=O)sc2=S)ccc1O`: 4.56% (inactive).
Take `Cc1cc(=O)c2ccc(NC(=O)c3ccccc3)cc2[nH]1`: the inhibition is -10.3% (inactive).
In the case of `NS(=O)(=O)c1cccc(NC(=O)COC(=O)c2cc([N+](=O)[O-])ccc2N2CCCC2)c1` it was -16.4% (inactive).

A word on the inhibition: it is the change of the read-out against control, counted positive when it falls.
